Source: PubChem BioAssay (National Center for Advancing Translational Sciences (NCATS))
D3 antag: blocks the human D3 dopamine receptor; P35462; D3R cells, DiscoveRx beta-arrestin luminescence, antagonist mode; stronger effect = lower value; max response, negative = inhibition, %; actives 2.5% (n = 360,000); AID 652054; in the data active = max response below about -50%; inconclusive = no clear call, values can overlap the other calls; note: % is set by controls: 0 for no effect and ±100 for the full control effect
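Cells expressing the human receptor were seeded at 1500 cells/well, incubated overnight at 37 degrees C in 5% CO2, then exposed to library compounds with dopamine controls for 90 minutes at 37 degrees C before luminescent detection.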
ClpP mod: qHTS Assay for Activators of ClpP; ATP-dependent Clp protease proteolytic subunit (Bacillus subtilis (strain 168)), P80244; purified B. subtilis ClpP, FRET peptide cleavage, 20 min; Potency, µM (top dose mostly 57.5 µM), inactives show top-dose activity change, negative = active; actives 1.9% (n = 340,000); AID 651965, 2013; active = well fitted falling curve with a large enough effect; inconclusive = small, poorly fitted or top-dose-only effect; inactive = no such curve, though single readings can be large or run the other way; note: potency is the fitted concentration of half-maximal effect; the source files actives as falling curves though it sought activators and does not explain the sign; nearly all actives have a fitted effect of over 65% in size
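Buffer: 100 mM Tris/HCl pH8, 100 mM KCl, 0.05% low protease BSA, 2.5% glycerol, 0.01% Tween-20. ClpP 10 microg/mL final; 20 min RT; delta FRET normalized to ADEP and DMSO controls.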
DT40 TDP1 CPT: DT40-hTDP1 cell growth loss with CPT; actives 12% (n = 420,000); chicken DT40 Tdp1-/-;hTDP1 cells + 20 nM CPT, ATP luminescence, 48 h; Potency, µM (doses to about 46.2 µM), for the others: top-dose activity change, negative = growth inhibition, usual class: inhibitors; note: potency is the fitted concentration of half-maximal effect; % is set by controls: 0 for no effect and ±100 for the full control effect; nearly all actives have a fitted effect of over 55% in size
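Chicken DT40 Tdp1-/- cells stably complemented with human TDP1 were seeded at 400 cells/well in medium containing 20 nM camptothecin, exposed to pin-transferred compounds, and grown at 37 °C for at least 48 hr. Viability was read as ATP luminescence.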
DRD3 agonist: activates the human D3 dopamine receptor. P35462. D3R DiscoveRx beta-arrestin cells, luminescence, 90 min. max activation, %. actives 0.58% (n = 410,000). AID 652048; in the data active = max activation above about 30%; note: 0% is about no effect
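Agonist-mode cell screen: cells plated at 1500/well and incubated overnight at 37 °C, then exposed to library compounds for 90 min at 37 °C. Detection reagent was added for 30–60 min at room temperature, and luminescence was read.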
DT40 TDP1 no CPT: qHTS for Inhibitors of human tyrosyl-DNA phosphodiesterase 1 (TDP1): qHTS in cells in absence of CPT | DT40 Tdp1-/- hTDP1 cells, no CPT, ATP luminescence, 48 h | Potency, µM (top dose mostly 46.2 µM), for the others: at the top dose activity change, negative = growth inhibition, hits mostly inhibitors | actives 15% (n = 420,000); note: potency is the fitted concentration of half-maximal effect; % is set by controls: 0 for no effect and ±100 for the full control effect; nearly all actives have a fitted effect of over 55% in size
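Growth kinetics read by CellTiter-Glo luminescence after ≥48 hr at 37 °C. Cells: DT40 Tdp1-/- stably carrying human TDP1, 400 per well, compound exposure in the absence of CPT (DMSO vehicle).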
IL-1B inflam inh: inhibitors of inflammasome signaling (IL-1 beta secretion); THP-1 LPS/ATP IL-1B secretion, AlphaLISA, 16 h; stronger effect = lower value; activity change, % at 57.5 µM; actives 4.7% (n = 360,000); AID 743279; in the data active = activity change below about -50%; inconclusive = mostly about -30% to -49%; note: % is set by controls: 0 for no effect and ±100 for the full control effect
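Secreted IL-1B measured by AlphaLISA bead assay after 16 h compound exposure of THP-1 cells; compounds (final up to 57.5 uM) added 1 h before LPS (250 ng/mL) and ATP (1.25 mM) stimulation; lower signal means less secretion.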
* hit, by the source's call; ? = inconclusive; . = no result given; [ ] = remark or other dose. A selection: hits, their analogues and other compounds. The true share with any hit is near 21%. Unless noted, calls come from the whole dose curve; as a rule, active = well fitted inhibition curve with a large enough effect; inconclusive = small, poorly fitted or top-dose-only effect; inactive = flat fitted curve, though single readings scatter.

SMILES | D3 antag | ClpP mod | DT40 TDP1 CPT | DRD3 agonist | DT40 TDP1 no CPT | IL-1B inflam inh
COc1ccc2cc(C#N)c(SCC(=O)OCc3ccccc3)nc2c1 | . | 5% | -5% | . | -19% | .
CCN(c1ccccc1)S(=O)(=O)c1ccc(OC)c(NC(=O)c2ccccc2OC)c1 | 5 | ? | 21µM* | -15 | ? | 11
COc1ccccc1CNc1nc(-c2ccoc2)nc2ccccc12 | . | . | 15µM* | . | 26µM* | .
Cc1ccc(-n2ncc(C(=O)NCC3CCN(C4CCCC4)C3)c2C2CCN(C(=O)OC(C)(C)C)CC2)cc1C (stereo not drawn) | 9 | 1% | ? | 4 | -22% | ?
O=C(Nc1ccc(Cc2ccncc2)cc1)c1ccc(S(=O)(=O)N2CCCC2)cc1 | 39 | . | 13µM* | -1 | 10µM* | -96*
CC(C)(C)OC(=O)NCCCCCNC(=O)c1[nH]cnc1C(=O)N[C@@H](CCCCNC(=O)OC(C)(C)C)C(=O)OC(C)(C)C | 55 | 2% | 16µM* | 0 | 16µM* | -21
CCCN(CCC)c1nc(NC2CCN(C(=O)OCC)CC2)nc(OC)n1 | 0 | -2% | 16µM* | 5 | 21µM* | -6
CCN(CC)CCn1c(SCC(=O)Nc2cccc(OC)c2)nc2c(sc3ccccc32)c1=O | -17 | . | 18µM* | -6 | 4.6µM* | -79*
CN(c1ccccc1)S(=O)(=O)c1cccc(NC(=O)CN2C(=O)NC3(CCCCC3)C2=O)c1 | -7 | 0% | -11% | -2 | -4% | -6
Cc1cc(Br)ccc1NC(=O)COc1cc(=O)n(C)c2ccccc12 | . | -3% | ? | -11 | ? | .
O=C(Cc1ccc2c(c1)OCO2)NN=Cc1ccc([N+](=O)[O-])o1 | ? | -2% | ? | -7 | 12µM* | -61*
CC(C)C[C@@H](CN1CCC[C@@H]1CN1C(=O)C(=O)NC[C@@H]1Cc1ccccc1)N1C[C@H](Cc2ccc(O)cc2)N(CCc2ccccc2)C(=O)C1=O | 4 | 0% | ? | -1 | ? | 0
Cc1cc(C)c(NC(=O)Cn2c(=O)n(Cc3ccco3)c(=O)c3ccc(C(=O)NC4CCCC4)cc32)c(C)c1 | . | -7% | ? | 6 | ? | .
O=C(NC(=S)Nc1c(Cl)cc(Cl)cc1Cl)c1ccccc1 | -27 | -2% | 23µM* | -6 | 9.2µM* | -1
COc1cc(C2C(C#N)=C(C)NC3=C2C(=O)c2ccccc23)cc(OC)c1OC (stereo not drawn) | -20 | -1% | 1µM* | -12 | 0.58µM* | 50
COc1ccc(Nc2oc(-c3ccc(COc4ccccc4)o3)nc2C#N)cc1 | . | -15% | -7% | 0 | -15% | .
O=C(CCC1CCCN(C(=O)Cn2cnnn2)C1)NCc1ccccc1F (stereo not drawn) | 3 | -1% | 0% | 10 | 8% | 13
CCOC(=O)c1cnc(-c2ccccc2)nc1N1CC(C)OC(C)C1 (stereo not drawn) | 35 | -2% | ? | 3 | ? | -24
COc1ccc(C2C=C(c3ccc(Cl)cc3)Nc3nc(NC(=O)CCC(=O)O)nn32)cc1 (stereo not drawn) | . | 5% | 6% | 8 | -25% | .
CCn1c(O)c(N=NC(=O)C(O)c2ccccc2)c2ccccc21 (stereo not drawn) | 18 | . | 23µM* | 2 | 21µM* | -22
O=C(C[n+]1ccncc1)c1ccc2ccccc2c1 | . | 7% | -14% | . | ? | .
O=S(=O)(c1ccc(SCc2cccc(Cl)c2)nc1)N1CCCC1 | 12 | -1% | -22% | -17 | -19% | 7
COc1cccc(CC2(CO)CCN(CC3=CC[C@H]4C[C@@H]3C4(C)C)CC2)c1 | -5 | . | ? | -14 | ? | -55*
O=C(O)/C=C/C(=O)NC1CC1 | 16 | . | 2% | 13 | 5% | 33
CCOC(=O)c1cnc(-n2nc(C)cc2C)nc1N1CC(C)OC(C)C1 (stereo not drawn) | -9 | -1% | ? | 1 | 21µM* | -10
SMILES | D3 antag | ClpP mod | DT40 TDP1 CPT | DRD3 agonist | DT40 TDP1 no CPT | IL-1B inflam inh
Cc1ccc(C(=O)N2CCN(c3ccc([N+](=O)[O-])cc3-n3cccc3)CC2)cc1 | -18 | 1% | ? | -14 | 18µM* | ?
CCCCNC(=S)N/N=C/c1cc(C)ccc1C | -23 | -2% | 5.2µM* | -4 | 6.5µM* | 16
COc1ccc([C@H]2CC(=O)C=C(c3ccc(C(F)(F)F)c(C(F)(F)F)c3)C2)cc1OC | 23 | 3% | ? | 13 | ? | -78*
COc1ccccc1CNC(=O)Cc1c(C)c2c(cc(C)c3c(C)c(C)oc32)oc1=O | . | ? | -4% | -1 | 0% | .
Cc1ccc(Cn2ccsc2=NC(=O)COC(=O)c2ccc(NC(=O)CC#N)cc2)cc1 | 14 | -3% | ? | 6 | 16µM* | -9
C=CCOc1c(Br)cc(/C=C2\SC(=Nc3ccccc3)NC2=O)cc1OC | ? | 0% | ? | -13 | 21µM* | 0
COc1ccc(-n2nc(C(=O)NCC(=O)NCCc3ccc(OC)c(OC)c3)c3ccccc3c2=O)cc1 | 14 | . | ? | 5 | ? | 0
COc1ccc(/C=C/C(=O)O)cc1COc1ccccc1C | 11 | -1% | -15% | -2 | -23% | 25
CCn1c(=O)c(C(=O)Nn2c(C)nc3ccccc3c2=O)c(O)c2ccccc21 | ? | -16% | 16µM* | 1 | ? | 30
Cc1ccc(S(=O)(=O)N2CCN=C2SCc2ccccc2)cc1 | 9 | -1% | -13% | 0 | 12% | -1
Cc1ccccc1C(=O)OCc1nnc(-c2ccc(Cl)cc2)o1 | -3 | 0% | -10% | -3 | 11% | 5
S=C(NCCc1ccccc1)Nc1nccs1 | 2 | -1% | ? | 3 | 15µM* | 17
COCCn1c(C)cc(O)c(C(c2ccccc2)N2CCN(c3ccccc3F)CC2)c1=O (stereo not drawn) | . | 1% | -11% | -21 | -1% | .
COc1ccccc1-c1nnc(SC(C(=O)c2c[nH]c3ccccc23)c2ccccc2)n1C (stereo not drawn) | -11 | 2% | 21µM* | -5 | 16µM* | -51*
O=C1CCC[C@@H]2C[C@@]3(C[C@@H]4CCN1[C@H]24)Nc1cc(Cl)ccc1NC3=NCc1ccccc1 | 0 | -1% | ? | -24 | ? | 24
O=C1COc2ccc(C(=O)COC(=O)c3cc(S(=O)(=O)N4CCOCC4)ccc3F)cc2N1 | 26 | -3% | 12% | 17 | -5% | -70*
